Here are results for 24 molecules from PubChem BioAssay (Tox21).

Assay [1] in a line: qHTS assay for small molecule agonists of the p53 signaling pathway (AID 651631; calls by dose curve; further: nearly all actives have a fitted effect of over 15% in size; further: potency means the concentration at half of the fitted maximal effect). The essentials:
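Stably transfected HCT-116 cells (beta-lactamase behind p53 response elements) get compounds after a 5 h settling period; 16 h later at 37 °C, FRET substrate is loaded and fluorescence read after 2 h.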
Background: Quantitative high-throughput screening tests each substance at several concentrations.

Assay [2] in a line: qHTS assay for small molecules that induce genotoxicity in human embryonic kidney cells expressing luciferase-tagged ATAD5 (AID 651632). Further: nearly all actives have a fitted effect of over 15% in size. The essentials: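 HEK293T cells carrying a luciferase reporter tagged to ATAD5 were exposed to compound or DMSO vehicle for 16 hr at 37C, 5% CO2. Amplite was added, and after 30 min at room temperature luciferase activity was read as a marker of ATAD5 induction.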

Assay [3] in a line: qHTS assay for small molecule agonists of the p53 signaling pathway - cell viability (AID 651633; calls by dose curve;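 further: p53RE-bla HCT reporter cells with a stable beta-lactamase p53 reporter; series mostly up to about 83 µM; nearly all actives have a fitted effect of over 30% in size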). The essentials: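 Viability counter-read: CellTiter-Glo luminescence (30 min, room temperature) in the same p53RE-bla plates. These plates had been exposed to compounds for 16 h at 37 C.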
A short description of assay [4]: qHTS assay for small molecules that induce genotoxicity in human embryonic kidney cells expressing luciferase-tagged ATAD5 - cell viability (AID 651634; calls by dose curve; further: nearly all actives have a fitted effect of over 25% in size; further: potency means the concentration at half of the fitted maximal effect). A digest of the protocol: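 HEK293T cells expressing luciferase-tagged ATAD5 were exposed to compound or DMSO for 15.5 hr at 37C, 5% CO2. Viability was then read as live-cell protease activity by CellTiter-Fluor fluorescence after 30 min at 37C.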

Assay [5] can be described thus: qHTS assay for small molecule disruptors of the mitochondrial membrane potential - cell viability (AID 720634; calls by dose curve;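 further: human HepG2 liver cancer cells; series mostly up to about 83 µM; nearly all actives have a fitted effect of over 20% in size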). A digest of the protocol: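 HepG2 cells seeded overnight at 37 C, then exposed to compound or DMSO for 1 hr at 37 C, 5% CO2. m-MPI dye added, then CellTiter-Glo for 30 min at room temperature; viability read as ATP luminescence.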
Assay [6] is described as follows: qHTS assay to test for compound auto fluorescence at 590 nm (red) in HepG2 cells (AID 720674). The essentials:
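We screened compounds on adherent HepG2 cells, incubating them for an hour at 37 C in 5% CO2 before reading emission at 590 nm under 540 nm excitation; values reflect equivalence to Rose Bengal sodium fluorescence.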

The nature of assay [7]: qHTS assay to test for compound auto fluorescence at 535 nm (green) in HepG2 cells (AID 720675).
The nature of assay [8]: qHTS assay to test for compound auto fluorescence at 460 nm (blue) in HEK293 cells (AID 720678). The essentials: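 HEK293, 2,000 cells/well, 10% dialyzed FBS; attach 4-5 hr 37C; pin compound or DMSO; o/n 37C/5% CO2; fluorescence 405/460 nm; triamterene-equivalent units.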
Assay [9] can be described thus: qHTS assay to test for compound auto fluorescence at 590 nm (red) in HEK293 cells (AID 720679). The essentials: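 Intensity at 540nm excitation and 590nm emission is reported as Rose Bengal sodium-equivalent autofluorescence. Measurements followed overnight exposure (37C, 5% CO2) of HEK293 cells, 2,000 per well, to 23 nL compound.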
Assay [10] in a line: qHTS assay for small molecule disruptors of the mitochondrial membrane potential (AID 720635). Further: potency means the concentration at half of the fitted maximal effect. A digest of the protocol:
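Mitochondrial membrane potential tracked with Mito-MPS dye, red aggregates (ex 540/em 590 nm) against green monomers (ex 490/em 535 nm). Compound treatment 1 hr at 37C, dye 30 min in HepG2.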

“And” between values parts separate entries of the source, which are not always exact repeats. Equal values may be shown once. Inconclusive results are not listed. The source made the active and inactive calls. Unless noted, the call rests on the fitted dose curve; in most records, active means well fitted curve in the direction sought with a large enough effect in the repeat runs; inconclusive means weak or mixed curves; inactive means no such curve, though single readings can be large; an effect the other way counts as inactive or inconclusive.

For `C=CCOC(=O)C(=C)C`, the Potency entry in assay [1], in [2], in assay [3], in assay [4], in assay [5] and in assay [6] was “inactive” each time. The Potency result in assay [7] and in assay [9] was “inactive” in each case. Moreover, in [8], the call was inactive.

In the case of `C=CCNCC=C`, the Potency result in assay [1], in assay [2], in assay [3], in assay [6], in assay [7] and in [9] was “inactive” each time. In addition, the molecule was classed as inactive in assay [8].

For `CCCOCCO`, the Potency result in assay [1], in [2], in assay [3], in assay [5], in assay [10] and in assay [6] was “inactive” throughout. The Potency entry in assay [7] and in assay [9] was “inactive” throughout. Further, the outcome in assay [8] was inactive.

Turning to `C=CCCCCCCCCCC`, the Potency result in assay [1], in [2], in [3], in assay [4], in assay [5] and in assay [6] was “inactive” in each case. The Potency entry in assay [7] and in assay [9] was “inactive” throughout. The molecule was classed as inactive in assay [8].

As to `Oc1c(Cl)ccc(Cl)c1Cl`, the Potency entry in [1], in assay [2], in [3], in assay [4], in [6] and in [7] was “inactive” each time. In addition, in [9], the Potency result was “inactive”. Further, the Potency in assay [10] was 4.32 µM (active) and 61.1 µM (active). The molecule was called inactive in assay [8].

In the case of `Cc1ccc([N+](=O)[O-])c(C)c1`, the Potency entry in [1], in [2], in assay [3], in assay [5], in assay [6] and in assay [7] was “inactive” each time. Further, the Potency entry in assay [9] was “inactive”. The molecule was classed as inactive in assay [8].

Take `CCCCCCCCCCCCO`: the Potency entry in [1], in assay [2], in assay [3], in assay [4], in [5] and in [10] was “inactive” each time. The Potency entry in [6], in assay [7] and in assay [9] was “inactive” throughout. In assay [8], the molecule was classed as inactive.

As to `c1ccc2c(c1)[nH]c1ccccc12`, the Potency entry in assay [1], in assay [2], in assay [3], in [4], in assay [6] and in assay [7] was “inactive” each time. Moreover, the Potency entry in [9] was “inactive”. Also, the Potency in [10] was 19 µM (active) and 21.7 µM (active). Moreover, the result in [8] was inactive.

As to `O=C1CCc2ccccc2O1`, the Potency entry in [1], in assay [2], in assay [3], in assay [4], in assay [5] and in assay [10] was “inactive” throughout. Further, the Potency entry in assay [6], in assay [7] and in assay [9] was “inactive” throughout. Also, the outcome in assay [8] was inactive.

`C[C@]12CC[C@@H]3c4ccc(O)cc4CC[C@H]3[C@@H]1CC[C@@H]2O`: the Potency in assay [1] is 13.3 µM (active) and 19.3 µM (active) and 9.69 µM (active); in [10], 26.6 µM (active) and 30.6 µM (active) and 17.2 µM (active). For the same molecule, the Potency result in assay [2], in [3], in [5], in assay [6] and in [9] was “inactive” each time. Also, the result in [8] was inactive.

As for `CN(C)C`, the Potency entry in assay [1], in [2], in [3], in assay [4], in assay [5] and in [10] was “inactive” each time. Also, the Potency result in assay [6] and in assay [9] was “inactive” in each case. Also, the call in [8] was inactive.

With `CC1(C)OC(=O)NC1=O`, the Potency entry in [1], in [2], in assay [3], in assay [4], in assay [5] and in assay [6] was “inactive” each time. Further, the Potency entry in assay [7] and in assay [9] was “inactive” throughout. Besides, the molecule was called inactive in [8].

As to `C=CN1CCCC1=O`, the Potency entry in assay [1], in [2], in assay [3], in assay [5], in [6] and in assay [7] was “inactive” each time. In addition, the Potency result in assay [9] was “inactive”. Moreover, in assay [8], the outcome was inactive.

Regarding `Cc1ccc2c(c1)C(=O)OC2=O`, the Potency entry in [1], in assay [2], in assay [3], in assay [4], in assay [5] and in assay [6] was “inactive” each time. Also, the Potency entry in assay [7] and in assay [9] was “inactive” each time. In assay [8], the molecule was called inactive.

Turning to `COC(=O)c1ccc(C)cc1`, the Potency result in assay [1], in assay [2], in assay [3], in [4], in assay [5] and in assay [6] was “inactive” throughout. In [9], the Potency result is “inactive”. In [8], the result was inactive.

Consider `CCC(Cc1c(I)cc(I)c(N)c1I)C(=O)O` (stereo not given), for which the Potency entry in assay [1], in [2], in assay [3], in assay [4], in assay [5] and in assay [10] was “inactive” throughout. The Potency result in assay [6] and in assay [9] was “inactive” each time. The outcome in assay [8] was inactive.

Take `COCCOCCOCCO`: the Potency result in assay [1], in assay [2], in assay [3], in assay [4], in assay [6] and in assay [7] was “inactive” throughout. Further, the Potency entry in [9] was “inactive”. In [8], the molecule was classed as inactive.

For `C=C1C[C@H]2[C@@H]3C=C(C)C4=CC(=O)CC[C@]4(C)[C@H]3CC[C@]2(C)[C@@]1(OC(C)=O)C(C)=O`, the Potency result in assay [1], in assay [2], in assay [3], in assay [4], in assay [5] and in [10] was “inactive” in each case. Moreover, the Potency result in [6], in assay [7] and in assay [9] was “inactive” each time. In addition, the outcome in [8] was inactive.

For `C=CC(=O)OCCCC`, the Potency entry in assay [1], in assay [2], in [3], in [4], in assay [5] and in [6] was “inactive” throughout. Moreover, the Potency entry in assay [7] and in [9] was “inactive” each time. Moreover, the call in assay [8] was inactive.

Turning to `O=C(O)CCCC(=O)O`, the Potency result in assay [1], in assay [2], in assay [3], in [4], in assay [5] and in assay [6] was “inactive” in each case. In assay [9], the Potency entry was “inactive”. For the same molecule, in [8], the call was inactive.

On to `Nc1ccc(N)c(Cl)c1`, for which the Potency result in assay [1], in assay [2], in assay [3], in assay [4], in [5] and in [6] was “inactive” in each case. Besides, the Potency entry in assay [7] and in assay [9] was “inactive” each time. Moreover, in assay [8], the outcome was inactive.

For the molecule `Nc1ccc(O)c(N)c1`, the Potency entry in assay [1], in [2], in assay [3], in assay [5], in assay [6] and in assay [7] was “inactive” throughout. Further, the Potency entry in [9] is “inactive”. Further, the Potency in assay [4] was 54.1 µM (active) and 61.1 µM (active). Moreover, the call in [8] was inactive.

`C/C=C/C(=O)N(CC)c1ccccc1C`: the Potency entry in assay [1], in assay [2], in assay [3], in assay [4], in assay [5] and in [10] was “inactive” throughout. The Potency entry in [6] and in assay [9] was “inactive” in each case. Further, the call in assay [8] was inactive.

For `CCCCCCCCCCC(CO)CCCCCCCC` (stereo not given), the Potency entry in assay [1], in assay [2], in assay [3], in assay [5], in [10] and in assay [6] was “inactive” in each case. Also, the Potency entry in assay [9] was “inactive”. Also, in assay [8], the outcome was inactive.
